Drawing on PMC7819943, “Rice protein-binding microarrays: a tool to detect cis-acting elements near promoter regions in rice”, this text covers binding signal for 42 sequences.

Over roughly 68,000 sequences, “fluorescence intensity (a.u.)” has its median near 9,100; the highest 2% begin near 16,000. The sample as a whole holds a higher share of the highest values than the screen did.

OsWRKY34, sequence (Q0JBA9 entry or part of it): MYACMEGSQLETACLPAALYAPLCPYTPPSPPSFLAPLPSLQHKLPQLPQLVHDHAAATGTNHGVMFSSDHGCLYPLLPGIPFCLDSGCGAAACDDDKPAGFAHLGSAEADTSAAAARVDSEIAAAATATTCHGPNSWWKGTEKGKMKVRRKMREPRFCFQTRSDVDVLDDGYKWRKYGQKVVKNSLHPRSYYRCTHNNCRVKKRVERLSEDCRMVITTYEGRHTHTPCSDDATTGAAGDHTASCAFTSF

In the experiment the target is OsWRKY34 (Oryza sativa, UniProt Q0JBA9 1-250). In words: protein-binding microarray (RPBM); PBS, 2% BSA, 51.3 ng/ul salmon testes DNA, 50 uM zinc acetate, 200 nM TF, 25 C, 1 h; high values mean tight binding. The conditions noted are these: protein: recombinant; tags: N-terminal polyhistidine and DsRed monomer fusion (pET32a); label: CyDye5-dUTP incorporated in the synthesized complementary strand; 3' TTTTT single-stranded linker to array surface; dsDNA, one strand shown. In a few lines:
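Using Ni–NTA, transcription factors fused N-terminally to polyhistidine and DsRed were purified after expression in E. coli BL21-CodonPlus. These were incubated at 200 nM with a blocked, double-stranded custom Agilent array for 1 h at 25 °C in a buffer containing 50 µM zinc acetate, and the array was washed. The binding signal is per-feature fluorescence intensity (arbitrary units) on an Axon 4000B scanner.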
With “AGTTGAGGGATCCGTTGTATCTGGTTTTGCGGTTGAAGGACGGAGTCACCTAGTGCAG”, the binding signal is 8570 fluorescence intensity (a.u.). Then “CCTGCTATTGTACCTGCTCTAAGCCAGCTATAACCATATACGGAGTCACCTAGTGCAG”, with 8170 fluorescence intensity (a.u.); and “TTCCGTTTCTGTTCCGTTTGGTTTTTCCTTGTTCTTTCGGCGGAGTCACCTAGTGCAG”, with 12900 fluorescence intensity (a.u.).

As to “TTTTGGGGTGGGTTTTGGTATCTGATGCTTACGGGCATCTCGGAGTCACCTAGTGCAG”, the binding signal is 18100 fluorescence intensity (a.u.). Then “TTCTTCCCAGCCAGTGTTCCTAGTATCCATTCTCTCTCAACGGAGTCACCTAGTGCAG”, with 9850 fluorescence intensity (a.u.); and “GTTTTTGTGCTTGGTGGTGGTGGTGGGTGATTTGCAGGGGCGGAGTCACCTAGTGCAG”, with 31700 fluorescence intensity (a.u.). To “GTCCTGCTGCTTCCGCCGCCGCCACCGTCCTGCTGCTTCCCGGAGTCACCTAGTGCAG” belongs 9500 fluorescence intensity (a.u.); to “AGTTTTGGGGTGAATTCAATTGAGGTTGCTACAGTTTAATCGGAGTCACCTAGTGCAG”, 8760 fluorescence intensity (a.u.); to “TTCCTCCGTTTTCTCCGTTCGTCTTCCTCCGCTTCCGAAGCGGAGTCACCTAGTGCAG”, 18000 fluorescence intensity (a.u.).

“ATGGGTGGAGGAGTGGGAGGGGATTAAATATCGGCGGAGGCGGAGTCACCTAGTGCAG”: the binding signal was 9240 fluorescence intensity (a.u.). On to “TTGGGGTCGAGATATCCGGTTTTGTGGTTTAGGGTCATGTCGGAGTCACCTAGTGCAG”, for which the binding signal is 9090 fluorescence intensity (a.u.). As to “TGATGTGTGGGTGGTGGTGGTGGTGTGCCTTGTGTAGGTACGGAGTCACCTAGTGCAG”, the binding signal is 20800 fluorescence intensity (a.u.). In the case of “GAATCCACCGCATTTTTCCGCCGCCCCACGCGGCGCCACCCGGAGTCACCTAGTGCAG”, the binding signal was 19700 fluorescence intensity (a.u.). Then “TTCGTTGTACTTACCATCGTTGTTTAGTTTGATTTTTTTTCGGAGTCACCTAGTGCAG”, with 8950 fluorescence intensity (a.u.); and “ATCTCTCTCATATTCCTTCGATCTGCAGCTTGTACGTTGGCGGAGTCACCTAGTGCAG”, with 14500 fluorescence intensity (a.u.); and “TTAGGGGCGGTGGGTGGTTTTCGGCTGGGAAATCGCGGATCGGAGTCACCTAGTGCAG”, with 11500 fluorescence intensity (a.u.). To “ACTCTCTCCGTCCTTAAATATTTGACGCCGTTGACTTTTTCGGAGTCACCTAGTGCAG” belongs 30600 fluorescence intensity (a.u.). Regarding “CGTACTGGGCTGGGCTGGGCTGGGATTCAACCGAACGGGGCGGAGTCACCTAGTGCAG”, the binding signal was 20400 fluorescence intensity (a.u.). Then “ATTCAGTGGATCCTGCTGCTCAAACTTTGCTGACTGAATTCGGAGTCACCTAGTGCAG”, with 8820 fluorescence intensity (a.u.); and “TACCTGATTTGTGCATATGTTTCTTTCTGTTTTGCCCTTACGGAGTCACCTAGTGCAG”, with 8170 fluorescence intensity (a.u.); and “GCGATGGGAGGTGGGCGACGCGAGGGAGAGGGGAGAGGGGCGGAGTCACCTAGTGCAG”, with 18500 fluorescence intensity (a.u.). Then “GACTTTTTAGTACGTGTTTGACCATTCGTCTTATTCAAAACGGAGTCACCTAGTGCAG”, with 11900 fluorescence intensity (a.u.); and “TTCGTTGTTGGTGGTGGTGGCGGGCGGAAGATGCGGTTGCCGGAGTCACCTAGTGCAG”, with 10000 fluorescence intensity (a.u.). Turning to “CATTACTTTTTTGGTGGACTTGCAAAAACATGGGCATTTTCGGAGTCACCTAGTGCAG”, the binding signal was 8680 fluorescence intensity (a.u.).

With “GCCATTTGTACGTTTCTATTTTCTCAGTAATCAGACCATTCGGAGTCACCTAGTGCAG”, the binding signal was 11600 fluorescence intensity (a.u.). Then “ACACCGTTGACTTTTTAGCACATGTTGGACTGTTCGTCTTCGGAGTCACCTAGTGCAG”, with 39800 fluorescence intensity (a.u.). Take “CCTTTTTTTTTCCGAGTGTGTGGCTCTCAGATGGAGTTAGCGGAGTCACCTAGTGCAG”: the binding signal was 8450 fluorescence intensity (a.u.). In the case of “CTTACTTGGTCACTCCCTTTTTGTTATCTGATTTAGACGTCGGAGTCACCTAGTGCAG”, the binding signal is 8230 fluorescence intensity (a.u.).

With “AATTCAACGCACGTCTCTTGTCCTGCACTTCTGCTATGCCCGGAGTCACCTAGTGCAG”, the binding signal is 11000 fluorescence intensity (a.u.). Then “CCGCATCCTTCTTGGACTTCTGTTTTGTTGTTGGCCATGGCGGAGTCACCTAGTGCAG”, with 11100 fluorescence intensity (a.u.). “TCCGTCCCTAAATATTTGACGCCGTTGACTTTTTAACACACGGAGTCACCTAGTGCAG”: the binding signal was 35700 fluorescence intensity (a.u.). Then “AAAATAACTTACGGGGTGGAATGTCAAACTTCAAGTGACTCGGAGTCACCTAGTGCAG”, with 8470 fluorescence intensity (a.u.); and “GAGCTTATAGGGTGGGTTGTGTCCATGGAGTAACTATTATCGGAGTCACCTAGTGCAG”, with 18600 fluorescence intensity (a.u.).

As to “GGCTGCCTCCTCTCCTCATCCCTGCACCTACACTCCAATACGGAGTCACCTAGTGCAG”, the binding signal was 8530 fluorescence intensity (a.u.). To “TGTTGGTGGTGAGGTGTGAGGTGAGGTGGGGTGGTGTGGCCGGAGTCACCTAGTGCAG” belongs 10100 fluorescence intensity (a.u.). Then “TGGGTGGGGATGAAGTGTGGAAGTGGCATATCTTTATCCACGGAGTCACCTAGTGCAG”, with 8320 fluorescence intensity (a.u.); and “TGACTTTTTAGCACATGTTTGACTGTTCGTCTTATTCAAACGGAGTCACCTAGTGCAG”, with 10200 fluorescence intensity (a.u.). On to “ATCGGGGTTGTTGTTTTTGTAGCTGCTTAAGCTTTTTATTCGGAGTCACCTAGTGCAG”, for which the binding signal was 14100 fluorescence intensity (a.u.). Then “TGACGCCGTTAACTTTTTCTCACATATTTGACTATTTGTCCGGAGTCACCTAGTGCAG”, with 10900 fluorescence intensity (a.u.); and “AAGGTTGGCATGACAATTCTCACTACTTGGACTAACAGTTCGGAGTCACCTAGTGCAG”, with 8310 fluorescence intensity (a.u.). Then “TCTCTCTCACTCTTCCGGTCTTCCCTGGGCAGGCTAGCCGCGGAGTCACCTAGTGCAG”, with 8840 fluorescence intensity (a.u.). With “GGATGCTCTTGTGTTCTTGTTGTTGATTTGTATTGTGGATCGGAGTCACCTAGTGCAG”, the binding signal was 8240 fluorescence intensity (a.u.).
